Source: PubChem BioAssay
Calls of active or inactive are those of the source. Unless noted, the rule behind the calls is not given here.

Tests used:
[1] = system: Wnt5a (protein binding on small-molecule microarray); assay: small molecules binding Wnt5a protein – biophysical, small-molecule microarray, 635/667 nm fluorescence, primary screen (AID 1142); conditions: 635 nm fluorescence, higher = more signal;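 note: fluorescence read at 667 nm with signal to noise per printed feature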
[2] = ATP-based viability of Huh7 replicon cells – cell-based, CellTiter-Glo luminescence, basal, 48 h, cytotoxicity control for HCV replication inhibitor project, primary screen (AID 1143); conditions: higher = more signal, called active from +8 up or from −8 down;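 note: Huh7 hepatoma cells carrying a hepatitis C replication reporter with no stimulus; test concentration not given here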
[3] = Pseudomonas biofilm growth suppression – PAO1 strain, BacTiter-Glo luminescence, LB-PBS, primary screen (AID 1144); conditions: P. aeruginosa PAO1 biofilm, 12 h, higher = more signal
[4] = basal CRE-LacZ reporter activity in PC12 – cell-based, unstimulated, primary screen (AID 1145); conditions: no forskolin, luminescence, 4.5 h, higher = more signal, called active from +8 up or from −8 down
[5] = forskolin-driven CRE-LacZ activity in PC12 – cell-based, CRE-LacZ reporter, forskolin-stimulated, primary screen (AID 1146); conditions: luminescence, 4.5 h, higher = more signal, called active from +8 up or from −8 down;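 note: PC12 cells with 6xCRE LacZ reporter stimulated by forskolin 10 µM; beta-galactosidase reporter signal reflecting CREB driven transcription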
[6] = target: Streptavidin (Streptomyces avidinii) (UniProt P22629); assay: compounds binding control protein streptavidin – biophysical, small-molecule microarray, 635/667 nm fluorescence, artefact control for SMM compound annotation, primary screen (AID 1147); conditions: higher = more signal;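 note: signal reflects streptavidin binding to arrayed compounds as a control protein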
[7] = probe aInhba binding on compound microarray – biochemical, small-molecule microarray, 635/667 nm fluorescence, primary screen (AID 1148); conditions: higher = more signal;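 note: score merges 667nm spot fluorescence with signal-to-noise for antibody binding to printed compounds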
Torsin-1A (Homo sapiens) [8] = target: Torsin-1A (Homo sapiens) (UniProt O14656); assay: TOR1A wild-type binding on microarray – cell lysate, small-molecule microarray, lysate, 635/667 nm, primary screen (AID 1149); conditions: COS7 hTOR1A-WT lysate, 635 nm fluorescence, higher = more signal
Torsin-1A (Homo sapiens) [9] = target: Torsin-1A (Homo sapiens) (UniProt O14656); assay: torsin A mutant lysate binding on microarrays – cell lysate, small-molecule microarray, COS7 lysate, 635/667 nm fluorescence, primary screen (AID 1150); conditions: COS7 hTOR1A mutant lysate, 635 nm fluorescence, higher = more signal;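 note: score pools 667 nm emission and signal to noise measuring lysate protein binding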
[10] = system: Sonic hedgehog protein (Shh); assay: Sonic hedgehog microarray binding compounds – biochemical, small-molecule microarray, 635/667 nm fluorescence, primary screen (AID 1151); conditions: 635 nm fluorescence, higher = more signal;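 note: Shh protein binding to compounds spotted on small-molecule microarray slides; score combines spot fluorescence intensity with signal-to-noise across triplicate slides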
[11] = optical density shifts of acrAB sulA E. coli – strain DRC41, OD650, 48 h, E. coli filamentation inducer project, primary screen (AID 1152); conditions: higher = more signal, called active from +8 up or from −8 down;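 note: E. coli MC1000 strain DRC41 lacking acrAB efflux pump and sulA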
[12] = probe aLefty1 binding on compound microarray – biochemical, small-molecule microarray, 635/667 nm fluorescence, primary screen (AID 1153); conditions: higher = more signal;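 note: score merges spot fluorescence with signal-to-noise ratio from the scanned slide images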
[13] = plasmodial surface anion channel blockers, osmotic lysis – cell-based, P. falciparum Indochina, OD700, 1 h, primary screen (AID 1154); conditions: P. falciparum Indochina infected RBC osmotic lysis, higher = more signal, called active from +8 up or from −8 down
[14] = plasmodial surface anion channel blockers, osmotic lysis – cell-based, P. falciparum Indochina, OD700, 2 h, primary screen (AID 1155);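 note: lysis reports solute entry through the parasite surface anion channel PSAC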; conditions: P. falciparum Indochina infected erythrocytes, higher = more signal, called active from +8 up or from −8 down
[15] = changes in parasitized red cell lysis, either direction – P. falciparum Indochina, OD700, 3 h, PSAC antagonist project, primary screen (AID 1156); conditions: P. falciparum-infected erythrocytes, osmotic lysis, higher = more signal, called active from +8 up or from −8 down
[16] = plasmodial surface anion channel blockers, osmotic lysis – cell-based, P. falciparum Indochina, OD700, 18 h, primary screen (AID 1157); conditions: P. falciparum Indochina infected erythrocytes, osmotic lysis OD700, 18 h; higher = more signal, called active from +8 up or from −8 down
[17] = S6 kinase pathway phospho-S6 level changes – cell-based, A549, cytoblot, luminescence, serum-stimulated, primary screen (AID 1158); conditions: 5 h, higher = more signal;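 note: serum-stimulated A549 lung adenocarcinoma cells; signal is phosphorylated S6 detected by cytoblot immunostaining with HRP secondary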
[18] = target: NADPH oxidase 2 (Homo sapiens) (UniProt P04839); assay: compounds shifting NOX2 Amplex Red fluorescence – cell-based, HEK293-NOX2, PMA-stimulated, NOX inhibitor project, primary screen (AID 1159); conditions: 45 min, higher = more signal, called active from +8 up or from −8 down; note: test concentration not given here
[19] = target: NADPH oxidase 4 (Homo sapiens) (UniProt Q9NPH5); assay: compounds shifting NOX4 Amplex Red fluorescence – cell-based, HEK293-NOX4, tetracycline-induced, NOX inhibitor project, primary screen (AID 1160); conditions: HEK293-NOX4, Amplex Red H2O2 fluorescence, 45 min; higher = more signal, called active from +8 up or from −8 down
[20] = target: NADPH oxidase 5 (Homo sapiens) (UniProt Q96PH1); assay: compounds shifting NOX5 Amplex Red fluorescence – cell-based, HEK293-NOX5, NOX inhibitor project, primary screen (AID 1161); conditions: HEK293-NOX5, ionomycin, 45 min, higher = more signal
Chain of NADPH oxidase 5 (Homo sapiens) (Q96PH1 whole entry, looked up): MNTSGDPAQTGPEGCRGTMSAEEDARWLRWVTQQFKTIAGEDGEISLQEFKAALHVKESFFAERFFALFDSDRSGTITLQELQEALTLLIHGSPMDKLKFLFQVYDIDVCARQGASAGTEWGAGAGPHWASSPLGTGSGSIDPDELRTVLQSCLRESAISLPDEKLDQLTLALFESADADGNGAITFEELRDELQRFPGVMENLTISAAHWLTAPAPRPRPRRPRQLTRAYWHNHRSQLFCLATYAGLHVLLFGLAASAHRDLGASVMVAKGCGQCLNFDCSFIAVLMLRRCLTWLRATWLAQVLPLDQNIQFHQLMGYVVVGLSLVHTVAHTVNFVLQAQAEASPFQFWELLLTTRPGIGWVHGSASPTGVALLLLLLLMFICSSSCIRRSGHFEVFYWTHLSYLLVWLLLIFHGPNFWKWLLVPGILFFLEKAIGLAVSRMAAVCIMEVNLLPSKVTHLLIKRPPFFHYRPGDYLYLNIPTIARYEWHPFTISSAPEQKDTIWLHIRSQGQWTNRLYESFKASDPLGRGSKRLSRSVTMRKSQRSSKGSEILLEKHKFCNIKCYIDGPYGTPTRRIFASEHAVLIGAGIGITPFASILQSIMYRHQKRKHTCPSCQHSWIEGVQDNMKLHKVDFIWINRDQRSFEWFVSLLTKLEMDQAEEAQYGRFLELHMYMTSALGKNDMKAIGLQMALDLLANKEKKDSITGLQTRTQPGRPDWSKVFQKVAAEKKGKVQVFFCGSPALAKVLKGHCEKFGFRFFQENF

Chain of NADPH oxidase 2 (Homo sapiens) (P04839 whole entry, looked up): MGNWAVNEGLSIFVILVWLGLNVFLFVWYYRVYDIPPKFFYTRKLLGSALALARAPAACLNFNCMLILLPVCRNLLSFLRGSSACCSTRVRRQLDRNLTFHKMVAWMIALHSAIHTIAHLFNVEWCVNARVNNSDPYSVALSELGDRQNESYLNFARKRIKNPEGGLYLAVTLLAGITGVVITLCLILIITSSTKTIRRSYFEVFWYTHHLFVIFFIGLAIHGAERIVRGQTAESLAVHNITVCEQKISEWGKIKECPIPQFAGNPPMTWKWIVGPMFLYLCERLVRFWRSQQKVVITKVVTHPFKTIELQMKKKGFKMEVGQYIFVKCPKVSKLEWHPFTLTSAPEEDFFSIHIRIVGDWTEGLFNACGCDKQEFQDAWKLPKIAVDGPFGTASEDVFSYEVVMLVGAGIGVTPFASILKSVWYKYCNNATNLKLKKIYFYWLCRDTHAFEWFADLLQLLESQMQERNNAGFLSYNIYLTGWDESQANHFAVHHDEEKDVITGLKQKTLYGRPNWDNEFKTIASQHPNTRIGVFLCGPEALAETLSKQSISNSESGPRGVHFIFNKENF
Chain of Torsin-1A (Homo sapiens) (O14656 whole entry, looked up): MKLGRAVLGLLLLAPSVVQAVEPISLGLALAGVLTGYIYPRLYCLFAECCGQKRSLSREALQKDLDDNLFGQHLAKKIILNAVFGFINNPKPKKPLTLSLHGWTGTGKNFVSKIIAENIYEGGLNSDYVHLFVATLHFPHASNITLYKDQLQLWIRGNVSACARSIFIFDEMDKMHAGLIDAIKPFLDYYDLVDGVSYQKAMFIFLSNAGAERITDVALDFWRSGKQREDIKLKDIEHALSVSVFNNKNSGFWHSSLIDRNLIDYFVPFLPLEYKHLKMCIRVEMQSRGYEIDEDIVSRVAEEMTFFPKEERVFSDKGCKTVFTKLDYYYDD
Chain of Streptavidin (Streptomyces avidinii) (P22629 whole entry, looked up): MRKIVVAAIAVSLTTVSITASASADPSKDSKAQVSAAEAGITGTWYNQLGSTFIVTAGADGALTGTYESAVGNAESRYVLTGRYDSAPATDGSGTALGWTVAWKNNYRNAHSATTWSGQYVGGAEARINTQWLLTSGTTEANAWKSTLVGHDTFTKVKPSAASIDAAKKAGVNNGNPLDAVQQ
Chain of NADPH oxidase 4 (Homo sapiens) (Q9NPH5 whole entry, looked up): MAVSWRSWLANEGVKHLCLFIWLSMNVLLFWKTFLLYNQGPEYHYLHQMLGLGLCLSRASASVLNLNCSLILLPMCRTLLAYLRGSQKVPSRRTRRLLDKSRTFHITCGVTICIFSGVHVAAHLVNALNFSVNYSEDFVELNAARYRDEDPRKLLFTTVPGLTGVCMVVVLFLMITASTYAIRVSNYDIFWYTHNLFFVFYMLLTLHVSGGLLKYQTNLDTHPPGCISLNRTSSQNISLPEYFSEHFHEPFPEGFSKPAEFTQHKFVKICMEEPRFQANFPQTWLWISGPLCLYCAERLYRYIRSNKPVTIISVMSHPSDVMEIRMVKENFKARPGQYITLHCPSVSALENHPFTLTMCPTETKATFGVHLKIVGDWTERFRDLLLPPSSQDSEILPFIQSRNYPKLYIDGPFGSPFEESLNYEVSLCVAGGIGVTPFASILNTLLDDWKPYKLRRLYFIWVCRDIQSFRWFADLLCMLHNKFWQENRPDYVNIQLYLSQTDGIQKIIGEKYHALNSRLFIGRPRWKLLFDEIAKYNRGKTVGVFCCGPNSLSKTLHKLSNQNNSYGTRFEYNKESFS

Row | Compound | composite z-score [1] | z-score [2] | z-score [3] | z-score [4] | z-score [5] | composite z-score [6] | composite z-score [7] | composite z-score (Torsin-1A (Homo sapiens) [8]) | composite z-score (Torsin-1A (Homo sapiens) [9]) | composite z-score [10] | z-score [11] | composite z-score [12] | z-score [13] | z-score [14] | z-score [15] | z-score [16] | z-score [17] | z-score [18] | z-score [19] | z-score [20]
1 | CCCCCC1=C2CNC(Cc3ccccc3)(C(=O)OC)C=C2C(C)C1=O (stereo not given) | -0.176 | -1.49 (inactive) | 0.949 (inactive) | 0.4 (inactive) | 2.19 (inactive) | 0.0482 | 0.222 | -0.88 | 0.154 | -0.695 | -1.76 (inactive) | 0.568 | 2.16 (inactive) | -0.21 (inactive) | 1.04 (inactive) | 0.422 (inactive) | -0.275 | -0.733 (inactive) | -3.5 (inactive) | -3
2 | CCOC(=O)C1=CC[C@@H](c2ccccc2)N(S(=O)(=O)c2ccc(C)cc2)[C@H]1c1ccccc1I | 0.296 | -2.69 (inactive) | 0.366 (inactive) | 0.566 (inactive) | -0.226 (inactive) | 0.864 | 0.849 | -0.315 | 0.507 | 0.239 | -0.801 (inactive) | 1.24 | 1.18 (inactive) | 0.948 (inactive) | -0.597 (inactive) | 0.631 (inactive) | -0.94 | 0.62 (inactive) | 0.205 (inactive) | 0.721
3 | Cc1ccc(C(C)CC(O)C2C=CC3C(=O)N(C)C(=O)C3N2Nc2ccccc2)o1 (stereo not given) | 0.342 | -0.206 (inactive) | -0.368 (inactive) | 0.25 (inactive) | 0.471 (inactive) | 0.0989 | 0.0588 | 0.371 | -0.139 | 1.08 | -2.23 (inactive) | 0.356 | 2.46 (inactive) | 0.962 (inactive) | 0.684 (inactive) | 1.17 (inactive) | -1.4 | -1.73 (inactive) | -4.75 (inactive) | -3.53
4 | CC(=O)OCC1C2CC[C@H]3C(OCc4ccc(F)cc4C(F)(F)F)OC[C@]4(C)[C@H]3C2=C(CN4C(=O)OC(C)(C)C)[C@H](C)C1COC(C)=O (stereo not given in full) | 1.21 | -1.87 (inactive) | -0.212 (inactive) | 0.0075 (inactive) | 1.85 (inactive) | 1.16 | 0.196 | -0.172 | 1.67 | -1.24 | -2.4 (inactive) | 0.498 | 1.07 (inactive) | 0.678 (inactive) | 1.04 (inactive) | 0.593 (inactive) | -0.239 | -0.896 (inactive) | -2.29 (inactive) | -1.51
5 | O=C1[C@H]2C=C(I)[C@H](C[C@@H]2c2ccccc2)[C@@]12CO2 | -0.303 | -0.496 (inactive) | 0.686 (inactive) | 0.849 (inactive) | 1.31 (inactive) | -0.144 | -0.0762 | -0.114 | -0.153 | 0.147 | -1.76 (inactive) | -0.15 | 0.613 (inactive) | 0.0069 (inactive) | 0.402 (inactive) | -0.0396 (inactive) | -0.164 | -0.66 (inactive) | 0.265 (inactive) | -0.666
6 | C=CCC(OC(C)=O)[C@@H]1[C@@H](N(Cc2ccc(-c3cccc(C(F)(F)F)c3)o2)C(=O)c2ccc(-c3ccccc3)cc2)c2cc(OCCCO)ccc2N1C(=O)c1ccc2ccccc2c1 (stereo not given in full) | -0.0266 | -0.87 (inactive) | -0.491 (inactive) | -0.477 (inactive) | 0.308 (inactive) | 0.177 | -0.0279 | -0.756 | -0.322 | 1.57 | -0.251 (inactive) | 0.0718 | 0.7 (inactive) | -0.125 (inactive) | 1.36 (inactive) | 0.408 (inactive) | 0.921 | -1.99 (inactive) | -1.98 (inactive) | -1.09
7 | [N-]=[N+]=NCc1ccccc1[C@@H]1OC(c2ccc(OCCCO)cc2)=N[C@]1(Cc1ccccc1N=[N+]=[N-])C(=O)NCC(O)CO (stereo not given in full) | 0.88 | -1.49 (inactive) | 0.12 (inactive) | 0.47 (inactive) | -0.806 (inactive) | 1.74 | 0.791 | 0.553 | 1.65 | -0.771 | 0.553 (inactive) | 1.31 | 20.2 (active) | 5.06 (inactive) | 1.09 (inactive) | 1.1 (inactive) | -0.0256 | -0.868 (inactive) | 0.704 (inactive) | 1.5
8 | COC(=O)C[C@H]1O[C@@]2(C[C@@H]1[Si](C)(C)C)C(=O)N(C)c1ccccc12 | 0.0074 | -1.43 (inactive) | -0.355 (inactive) | 2.3 (inactive) | -0.923 (inactive) | 0.327 | -0.0468 | 0.185 | 0.117 | 1.44 | 3.12 (inactive) | 0.14 | -1.14 (inactive) | -0.694 (inactive) | -1.23 (inactive) | -1.92 (inactive) | 0.953 | -0.465 (inactive) | 0.764 (inactive) | 1.21
9 | C=CCNC(=O)[C@@H]1[C@H]2C(=O)O[C@H](c3ccccc3)[C@H](c3ccccc3)N2[C@H](c2ccc(OCCO)cc2)[C@@]12C(=O)Nc1ccc(C#CC3(O)CCCCCC3)cc12 | 0.407 | -5.36 (inactive) | -1.17 (inactive) | 0.155 (inactive) | 0.856 (inactive) | 0.981 | 0.0082 | 0.507 | 0.827 | 0.938 | 0.668 (inactive) | 0.239 | 4.16 (inactive) | 0.444 (inactive) | 1.02 (inactive) | -0.882 (inactive) | 1.35 | 0.385 (inactive) | -1.05 (inactive) | -1.63
